Screening data (PubChem)
A selection: hits, their analogues and other compounds. The true share with any hit is near 8%.
Gal4-VP16 FLuc: counter-screen for ROR gamma inhibitors: Gal4-VP16 reporter; Drosophila S2 Gal4-VP16 UAS-luciferase, luminescence, 20 h; Potency, µM (doses to about 53.6 µM), inactives show at the top dose activity, negative = inhibition, hits mostly inhibitors; hit rate 3.5% among 310,000; AID 2546;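 note: Gal4-VP16 expression switched on by copper sulfate through the metallothionein promoter; potency is the fitted concentration of half-maximal effect; nearly all actives have a fitted effect of over 50% in size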
TSHR antag: antagonists of human thyroid stimulating hormone receptor. P16473. hit rate 0.2% among 330,000. TSHR-expressing cells, TSH-stimulated cAMP HTRF, 2 h; active compounds read low. activity change, negative = inhibition, % at 11.5 µM;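 active = activity change below a set negative limit, meaning inhibition stronger than a set level, cut at about -70% in these data; inconclusive = activity change between two set negative limits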
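Antagonism was scored as loss of TSH-driven cAMP in TSHR cells, stimulated with 4nM TSH (EC80) for 2 hours at 37 deg C and detected by homogeneous HTRF competition immunoassay.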
Coupling enz: inhibits coupling enzyme system, counter-screen for aldolase hits | hit rate 0.67% among 290,000 | coupling enzyme system counterscreen, AmpLite Red fluorescence | activity change, negative = inhibition, % at 58.2 µM, hits read low; in the data active = activity change below about -30%
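Final compound at 57.5 uM, incubated 10 min at RT with coupling enzyme reagent (glyceraldehyde-3-phosphate), then 20 min with substrate and AmpLite Red detection. Fluorescence read at 525/598 nm; tests interference with the coupling assay, not aldolase inhibition.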
RORgamma inh: inhibitors of mouse ROR gamma transcriptional activity. P51450. Drosophila S2 Gal4-RORgamma UAS-luciferase reporter, 20 h. Potency, µM (titrated, usually from 53.6 µM), without a hit: at the top dose activity change, negative = inhibition, most hits filed as inhibitors. hit rate 5.4% among 310,000; note: potency is the fitted concentration of half-maximal effect; nearly all actives have a fitted effect of over 60% in size
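Drosophila S2 cells stably expressing Gal4-DBD/mouse RORγ fusion under metallothionein promoter plus UAS-luciferase; compound 1 h, then 700 uM CuSO4 induction for 20 h at ambient temperature; inhibition read as reduced luminescence.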
ELG1 repair inh: ELG1-dependent DNA repair inhibition | hit rate 2.3% among 330,000 | Potency, µM (series often up to 46.1 µM), inactives show at the highest dose activity change, negative = inhibition, usual class: inhibitors | HEK293T ELG1-luciferase reporter, luminescence, 16 h; DNA damage induced by 5-fluorouridine | AID 504467; note: potency is the fitted concentration of half-maximal effect; nearly all actives have a fitted effect of over 55% in size
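Overnight (16 hr) co-exposure of 2,000 cells/well to 5-fluorouridine and compound at 37 °C preceded detection. Luciferase was quantified via ONE-Glo luminescence; loss of signal denotes inhibition.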
* = called active by the depositor; ? = inconclusive; / = not tested or not shown; [ ] = dose if it differs, or a comment. Unless noted, calls come from the whole dose curve; as a rule, active = well fitted curve in the direction sought with a large enough effect; inconclusive = small, poorly fitted or top-dose-only effect, or another doubt; inactive = no such curve, though single readings can be large; an effect the other way counts as inactive or inconclusive. % is set by controls: 0 for no effect and ±100 for the full control effect.

SMILES	Gal4-VP16 FLuc	TSHR antag	Coupling enz	RORgamma inh	ELG1 repair inh
C=CCn1c(N)c(C(=O)NCC2CCCO2)c2nc3ccccc3nc21 (stereo not given)	?	-6	-56*	13µM*	10µM*
COc1ccccc1N(CC(=O)NCCN1CCOCC1)S(=O)(=O)c1ccc(C)cc1	/	22	/	/	1%
Cn1c(=O)c(-c2cc(F)cc(F)c2)nc2cnc(N3CCOCC3)nc21	7%	/	4	-11%	/
COC(=O)C1=C(C)N(Cc2cccnc2)C(=O)/C1=C\c1sccc1C	5%	17	-1	-3%	21µM*
O=C(N/N=C/c1ccc(N2CCOCC2)s1)c1ccccc1Br	-7%	3	-3	11µM*	7%
CCOC(=O)c1c(N2C(=O)C3C4C=CC(O4)C3C2=O)sc2c1CCCC2 (stereo not given)	18µM*	/	2	?	/
CCN(CC(=O)Nc1c(F)cccc1F)C(=O)c1ccc(C#N)cc1	2%	-1	2	0%	1%
Cc1nc(-c2ccc(C(F)(F)F)cc2)sc1C(=O)NN	3.5µM*	-6	1	4.5µM*	?
CCCCC1CCC(C(=O)N(C)CC(=O)Nc2cccc(F)c2)CC1 (stereo not given)	-21%	-12	/	0%	?
Oc1ccccc1-c1nc2c3ccccc3c3ccccc3c2[nH]1	-3%	-17	-47*	-8%	0%
O=c1ccsn1Cc1ccccc1	4.5µM*	-7	-3	2.2µM*	0%
CCOc1cc(C(=S)N2CCCCC2)ccc1OS(=O)(=O)c1ccc(Cl)cc1	-21%	-8	3	10µM*	?
N#CC1=C2SCN(c3ccc(F)cc3)CN2C(=O)CC1c1cccc(F)c1 (stereo not given)	5%	4	-14	?	-2%
CCN(CC)CCn1c(=S)[nH]c2cc(C(=O)NCc3ccccc3Cl)ccc2c1=O	-4%	1	0	-14%	17%
COC(=O)c1ccc(NC(=S)NC2CC3CCC2C3)cc1 (stereo not given)	?	0	-2	11µM*	?
Fc1ccc(-c2nnc(-c3ccc(Cl)cc3)o2)cc1	12%	0	6	?	?
Cc1nc2ccc(Br)cn2c1NC(C)(C)C	?	11	2	14µM*	-25%
CN(C)Cc1ccccc1-c1nc(N(C)C)c2ccccc2n1	?	/	-2	-23%	/
COc1ccc(C)cc1NC(=O)CN1CCN(C/C=C/c2ccccc2)CC1	?	36	-5	10µM*	21µM*
S=C(c1ccc(Br)cc1)N1CCCC1	2%	-4	0	-14%	10%
CCOCCCNc1nc(=S)[nH]c2cc(OC)c(OC)cc12	-13%	-9	0	?	?
Cc1cc(/C=N/n2c(COc3ccccc3)nc3ccccc3c2=O)c(O)c([N+](=O)[O-])c1	?	-19	0	?	-24%
CCOc1ccc(-c2ccc(/C=C3/C(=N)N4C=CSC4=NC3=O)o2)c([N+](=O)[O-])c1	3.5µM*	-10	-4	2.5µM*	0%
CC1CC(C)CN(CCCNC(=O)c2ccc3c(c2)N(Cc2ccccc2)C(=O)c2ccccc2S3=O)C1 (stereo not given)	-17%	22	1	11µM*	0%
CC(C)CC(=O)NC(=S)Nc1ccccn1	20µM*	27	3	-121%	?
SMILES	Gal4-VP16 FLuc	TSHR antag	Coupling enz	RORgamma inh	ELG1 repair inh
COc1ccc(-c2cc(-c3nnc(COC(=O)C4CC4C)o3)c3ccccc3n2)cc1OC (stereo not given)	-1%	7	-2	16%	9.2µM*
CCOc1ccc2nc(NC(=O)C3CCCN(S(=O)(=O)c4cccc5nonc45)C3)sc2c1 (stereo not given)	5%	-16	-5	43%	23µM*
CN(C)S(=O)(=O)c1cccc(NC(=S)N/N=C/c2ccco2)c1	3.2µM*	-4	2	1.1µM*	-6%
C[C@@H](CCc1ccccc1)NC[C@H](O)c1ccc(O)c(C(N)=O)c1	-3%[17 µM]	/	3	4%[16.9 µM]	/
CNC(=O)c1cc2c(cn1)[nH]c1ccccc12	-7%	-12	-10	-43%	/
Cc1nnsc1C(=O)N/N=C/c1ccccc1	4%	1	2	12%	18%
O=C1N/C(=N\N=C\c2cccs2)SC1Cc1ccc(Cl)cc1Cl (stereo not given)	0.25µM*	-3	3	0.35µM*	4%
CC(=O)c1cccc(N=c2scc(-c3ccc(S(=O)(=O)N4CCOCC4)cc3)n2CCO)c1	2µM*	-23	0	?	?
Cc1ccccc1-n1c(-c2csc3ccccc23)n[nH]c1=S	?	-7	0	1.1µM*	-9%
c1ccc(-c2cc3ccccc3cn2)cc1	/	-13	/	/	?
COC(=O)CC[C@@H](C)[C@H]1CC[C@H]2[C@@H]3CC[C@@H]4C[C@H](O)CC[C@]4(C)[C@H]3C[C@H](O)[C@]12C	-11%	/	0	16%	/
CC(=O)Nc1nc2ccccc2n1CCN(C)C	?	-8	-1	?	-3%
CCC(=O)NC(=S)Nc1ccc(Cl)cn1	?	-2	-1	2.8µM*	14%
CCCCNC(=O)C(c1ccc(OCC(=O)OC)c(C(=O)OC)c1)N(Cc1ccccc1)C(=O)CCCCCN1C(=O)NC(c2ccc(-c3ccccc3)cc2)C(C(=O)OCc2ccccc2)=C1C (stereo not given)	-3%	/	-3	6%	/
O=C(O)/C=C/c1cn(Cc2ccccc2)nc1-c1ccccc1	-3%	-1	2	14%	14%
CCN(CC)C(=O)c1[nH]cnc1C(=O)N[C@@H](Cc1ccccc1)C(=O)OCc1ccccc1	?	19	4	14µM*	-19%
CC(=O)Nc1ccc(NC(=S)Nc2ccc(F)cc2)cc1	-2%	7	1	-26%	0%
COCc1cc(OC)nc(-c2csc(C)n2)n1	-23%	18	3	11µM*	-7%
Cc1nc(N2CCCCC2)c2c(C)c(C(=O)Nc3ccc4c(c3)OCCO4)sc2n1	-24%	-10	-1	30%	10µM*
O=c1cc(-c2ccccc2F)[nH]c2cc3c(cc12)OCO3	/	-23	/	/	/
CN(CC(=O)Nc1ncn[nH]1)S(=O)(=O)c1ccc(Cl)cc1	-1%	3	1	-11%	-1%
c1ccc2c(N3CCOCC3)nc(N3CCOCC3)nc2c1	-8%	0	4	9%	?
N[C@H](CCCP(=O)(O)O)C(=O)O	8%	/	-2	24%	/
COc1ccc(C2/C=C\CN(C(=O)C3CC3)C(C)C(=O)N2Cc2ccc(F)cc2)cc1 (stereo not given)	10%	/	5	41%	/
CO[C@@H]1COC(=O)C/C=C\[C@@H](C)[C@@H]2C=C[C@H](O)[C@@H](COC(=O)CCC[C@H]1C)O2	-2%[10 µM]	/	3	-2%[10 µM]	/
